This note sets out measurements from PubChem BioAssay (NCI).

About 79,000 compounds went through this panel and 15% of them were active in at least one assay; those are over-represented in the sample as a whole. Unmarked numbers belong to inactive results. The source made the active and inactive calls. No stated cut-off is given here; in the data, active means growth inhibition above about 70%; inactive means the rest.

A short description of assay [1]: NCI Yeast Anticancer Drug Screen. Data for the rad50 strain (AID 155).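 Further: 0% = growth of vehicle-only cultures of the same strain.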 As to conditions: S. cerevisiae rad50 strain growth inhibition; at 50.0 µM; stronger effect = higher value. The procedure, abridged: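 Genetically altered yeast (DNA repair pathway); compound treatment; growth inhibition vs vehicle ctrl.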
Assay [2] can be described thus: NCI Yeast Anticancer Drug Screen. Data for the mec2-1 strain (AID 157). The note with it: S. cerevisiae mec2-1 strain, at 50.0 µM, stronger effect = higher value. The procedure, abridged: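 Cells of the genetically defined mec2-1 yeast strain are incubated with test compound. Inhibition of growth is calculated against vehicle-treated controls.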
The nature of assay [3]: NCI Yeast Anticancer Drug Screen. Data for the sgs1 mgt1 strain (AID 161).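 Further: 0% = growth of cultures given vehicle only.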 As to conditions: S. cerevisiae sgs1 mgt1 strain, at 50.0 µM, stronger effect = higher value. The procedure, abridged:
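Genetically altered yeast, compound exposure, growth inhibition relative to vehicle.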

Assay [4] can be described thus: NCI Yeast Anticancer Drug Screen. Data for the cln2 rad14 strain (AID 165).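 Further: 0% = growth equal to vehicle treated cultures.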 The note with it: S. cerevisiae cln2 rad14 strain, at 50.0 µM, stronger effect = higher value. The procedure, abridged: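 The screen exposed genetically defined yeast (cln2 rad14) to test compounds and scored growth inhibition relative to vehicle-treated controls.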
A short description of assay [5]: NCI Yeast Anticancer Drug Screen. Data for the bub3 strain (AID 167). As to conditions: S. cerevisiae bub3 mutant strain, at 50.0 µM, stronger effect = higher value. The procedure, abridged: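 Yeast carrying a defined mutation is treated with each compound, and growth is compared with that of vehicle-exposed cells to give inhibition.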
Assay [6] is described as follows: NCI Yeast Anticancer Drug Screen. Data for the mlh1 rad18 strain (AID 175). The note with it: S. cerevisiae mlh1 rad18 strain growth inhibition; at 50.0 µM; stronger effect = higher value. The procedure, abridged: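 Compound-treated yeast growth, normalised to vehicle controls. Strain bears defined DNA repair mutations.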

For the compound `COC(=O)C1C2C=CC(C2)C1C(=O)OC` (stereo not drawn), the growth inhibition in assay [1] was -20.5%; in assay [2], 36.5%; in assay [3] it was -10.8%; in assay [4] it was -27.9%; in assay [5], -7.95%; in assay [6], 0.1%.
Consider `CCOC(=O)CN1C(=O)CCC1=O`, for which the growth inhibition in assay [1] was -6.6%; in assay [2], 2.55%; in assay [3] it was -1.2%; in assay [4], -3.5%; in assay [5], 1.45%; in assay [6] it was -5.95%.
With `CC(C)c1cccc(C(C)(C)C)n1`, the growth inhibition in assay [1] was 16.1%; in assay [2], 30.5%; in assay [3] it was -2.7%; in assay [4], -3.65%; in assay [5] it was 0.3%; in assay [6], 11.1%.
For the compound `C1=CC(=NN=P(c2ccccc2)(c2ccccc2)c2ccccc2)C=C1`, the growth inhibition in assay [1] is 21.7%; in assay [2], 7.9%; in assay [3], 20.3%; in assay [4], 19.9%; in assay [5], 18.7%; in assay [6] it was 13.5%.
Turning to `COc1cccc(C(=O)NNC(=O)c2cccc(OC)c2)c1`, the growth inhibition is -1.5% in assay [1]; -15.9% in assay [2]; -9.35% in assay [3]; 9.55% in assay [4]; -1.9% in assay [5]; -1.85% in assay [6].
Take `Cc1n(C)c(=O)c2ccccc2[n+]1C`: the growth inhibition in assay [1] is 5.35%; in assay [2], 5.75%; in assay [3] it was -7%; in assay [4], -3.3%; in assay [5] it was 1.95%; in assay [6] it was 6.4%.
With `O=C1CCC2c3ccccc3C(=O)C2C1` (stereo not drawn), the growth inhibition in assay [1] was 6.7%; in assay [2], 4.2%; in assay [3], -1.45%; in assay [4], -19.1%; in assay [5] it was -14.1%; in assay [6], 9.3%.
As to `Cn1ccc2c3ccsc3ccc21`, the growth inhibition is 21.8% in assay [1]; 6.35% in assay [2]; 4.55% in assay [3]; -5.5% in assay [4]; 4.3% in assay [5]; 1.05% in assay [6].
On to `CS(=O)(=O)Nc1ccc(C(=O)CCN2CCCCCC2)cc1`, for which the growth inhibition was -4.35% in assay [1]; 8.9% in assay [2]; -28.9% in assay [3]; -6.6% in assay [4]; -27.5% in assay [5]; -23.1% in assay [6].
Turning to `CC(C)c1ccc(/C=C/C(=O)c2ccc([N+](=O)[O-])cc2)cc1`, the growth inhibition in assay [1] is 9.75%; in assay [2], 2.2%; in assay [3], 11.7%; in assay [4] it was -13.3%; in assay [5], 20.9%; in assay [6], 3.15%.
Consider `N#Cc1ccccc1NC(=O)C(=O)C(C(=O)c1ccccc1-c1ccccc1)C1OC(=O)c2ccccc21` (stereo not drawn), for which the growth inhibition in assay [1] was 24.4%; in assay [2] it was 5.25%; in assay [3] it was 11.7%; in assay [4], -43%; in assay [5] it was 2.25%; in assay [6], 0.95%.
As to `CCOC(=O)c1ncn2c1[nH]c(=O)c1ccccc12`, the growth inhibition in assay [1] was -6.95%; in assay [2], -16.6%; in assay [3], -8.9%; in assay [4], 1.2%; in assay [5], -9.5%; in assay [6] it was -10.6%.
In the case of `COc1ccc(C2(C3NCCC4=C3CCCC4)CC2)cc1` (stereo not drawn), the growth inhibition in assay [1] is 11.9%; in assay [2] it was -5.75%; in assay [3], 32%; in assay [4], -4.1%; in assay [5], -3.7%; in assay [6], 23.6%.
`CCCCCCCCCCCCCCCCCC(=O)CCCCCCCCCCCCCCCCC`: the growth inhibition is -17.3% in assay [1]; -21.7% in assay [2]; -6.65% in assay [3]; 13.8% in assay [4]; -6.2% in assay [5]; -16.7% in assay [6].
On to `CCN(CC(=O)NC(=O)c1ccccc1)c1ccccc1`, for which the growth inhibition in assay [1] was -1.75%; in assay [2], -14%; in assay [3] it was -4.75%; in assay [4] it was -34.5%; in assay [5] it was 5.5%; in assay [6] it was -12.7%.
`C=CCOC(=O)COC(=O)C(C)(C)OC(C)=O`: the growth inhibition in assay [1] is -3.35%; in assay [2], 10.3%; in assay [3] it was -1.7%; in assay [4] it was 10.9%; in assay [5] it was 12.6%; in assay [6], -5.9%.
For `NC(Cc1cc(I)c(Oc2ccc(O)c(I)c2)c(I)c1)C(=O)O` (stereo not drawn), the growth inhibition in assay [1] was -5.1%; in assay [2], -1.35%; in assay [3] it was -9.5%; in assay [4], -27.5%; in assay [5], -30.5%; in assay [6] it was 33.4%.
For the compound `Nc1ccc2c(c1)C(=O)CCCC2`, the growth inhibition in assay [1] was 1.55%; in assay [2] it was -8.95%; in assay [3], -2.15%; in assay [4] it was -10.1%; in assay [5], 1.25%; in assay [6], 14.1%.
With `COc1cc2[nH]c3c(c2cc1OC)CCN[C@@]31CC[C@@]2(CC3c4c(cc(OC)c(O)c42)CCN3C)C[C@@H]1OC` (stereo partly drawn), the growth inhibition was -14.8% in assay [1]; -23.9% in assay [2]; -37.5% in assay [3]; 1% in assay [4]; -35% in assay [5]; -9.7% in assay [6].
`CC1(C)COC(C23C4C5C2C2C3C4C52I)=N1` (stereo not drawn): the growth inhibition in assay [1] was 25.9%; in assay [2] it was 12.4%; in assay [3] it was 11.2%; in assay [4], 18.2%; in assay [5], 26.6%; in assay [6], 16.6%.
On to `O=C(c1ccccc1)c1cc(Cl)ccc1NCn1nnc2ccccc21`, for which the growth inhibition in assay [1] is -47.9%; in assay [2], -22.1%; in assay [3] it was -40.8%; in assay [4], -21.8%; in assay [5], -49.5%; in assay [6], -30.1%.
For the compound `Clc1ccccc1C=Nc1ccccc1`, the growth inhibition in assay [1] is 31.2%; in assay [2], 11.9%; in assay [3], 30.7%; in assay [4], 20.6%; in assay [5] it was 24.7%; in assay [6] it was 34%.
In the case of `Cc1cc(C(F)(F)F)nc2nc3ccccc3n12`, the growth inhibition in assay [1] is 6.55%; in assay [2], -18.9%; in assay [3], -0.15%; in assay [4], -3.7%; in assay [5] it was -29.7%; in assay [6], 6.2%.
In the case of `Oc1ccc(Oc2cc3c(cc2Oc2ccc(O)cc2)-c2nc-3nc3[nH]c(nc4nc(nc5[nH]c(n2)c2cc(Oc6ccc(O)cc6)c(Oc6ccc(O)cc6)cc52)-c2cc(Oc5ccc(O)cc5)c(Oc5ccc(O)cc5)cc2-4)c2cc(Oc4ccc(O)cc4)c(Oc4ccc(O)cc4)cc32)cc1`, the growth inhibition in assay [1] is -94.7%; in assay [2] it was -56.7%; in assay [3] it was -119%; in assay [4], -99.7%; in assay [5] it was -80.5%; in assay [6], -104%.
With `O=c1n(CCCN2CCN(c3cccc(Cl)c3)CC2)nc2ccccn12`, the growth inhibition is 45.9% in assay [1]; 11.4% in assay [2]; 21.9% in assay [3]; 19.8% in assay [4]; -1.4% in assay [5]; 8.35% in assay [6].
As to `COc1ccc(/C=N/NC(=O)NNC(=O)c2cc([N+](=O)[O-])cc([N+](=O)[O-])c2)cc1OC`, the growth inhibition in assay [1] was 33.2%; in assay [2], 13.3%; in assay [3], 36.7%; in assay [4], 15.4%; in assay [5] it was 3.6%; in assay [6], 32.4%.
Regarding `O=C(O)c1cc(Cc2ccc(I)c(C(=O)O)c2)ccc1I`, the growth inhibition in assay [1] is 20.9%; in assay [2] it was 2.5%; in assay [3] it was 32.9%; in assay [4], 29%; in assay [5] it was -5.75%; in assay [6], 40.5%.
As for `O=[N+]([O-])c1ncc(N(CCO)CCO)s1`, the growth inhibition in assay [1] is 19.2%; in assay [2], -22.6%; in assay [3], 17.6%; in assay [4], 3.65%; in assay [5], -18.2%; in assay [6], -22.3%.
As for `COC(=O)c1ccc(SCCC(=O)CO)cc1`, the growth inhibition in assay [1] was 19.4%; in assay [2], 15.9%; in assay [3], -4.6%; in assay [4] it was 5.35%; in assay [5] it was 13%; in assay [6] it was 23.9%.
For `CSc1ccc(NC(=O)c2ccc([N+](=O)[O-])cc2)cc1`, the growth inhibition was -1.1% in assay [1]; 5.6% in assay [2]; 10.3% in assay [3]; -13.3% in assay [4]; 25.9% in assay [5]; 3.05% in assay [6].
In the case of `CC1CCCC2C(=O)OC(=O)C12` (stereo not drawn), the growth inhibition in assay [1] was -5.3%; in assay [2], -9.6%; in assay [3], -13.1%; in assay [4], -60.6%; in assay [5], -21.1%; in assay [6] it was -11.4%.
On to `CCOC(=O)CCC(NC(=O)c1ccc(Nc2cnc3cc(C(F)(F)F)ccc3n2)cc1)C(=O)OCC` (stereo not drawn), for which the growth inhibition in assay [1] is 0.1%; in assay [2], -12.8%; in assay [3], -5.85%; in assay [4], 19.9%; in assay [5], 3.4%; in assay [6], -4.65%.
Take `Cc1c([N+](=O)[O-])cc2c(c1[N+](=O)[O-])C(C)(C)C(C)CC2(C)C` (stereo not drawn): the growth inhibition in assay [1] was 1.2%; in assay [2], -15.8%; in assay [3], 6.45%; in assay [4], -15%; in assay [5], 45.7%; in assay [6] it was -10.9%.
With `CCCCCCCOCC(=O)O`, the growth inhibition in assay [1] was 10%; in assay [2], -5.8%; in assay [3], 3.6%; in assay [4], -30.2%; in assay [5], 1.25%; in assay [6] it was 17.6%.
Regarding `CC[N+](C)(CC)CCNc1cc2c(c3c(=O)c4ccccc4sc13)CCCC2`, the growth inhibition in assay [1] is 99.2% (active); in assay [2], 99.7% (active); in assay [3], 99.1% (active); in assay [4] it was 99.2% (active); in assay [5], 99% (active); in assay [6], 99% (active).
In the case of `CC(=O)Nc1cc2c(cc1Br)-c1ccc(Br)cc1C2`, the growth inhibition is 32.4% in assay [1]; 8.4% in assay [2]; 11.8% in assay [3]; 15.6% in assay [4]; -2.45% in assay [5]; 14.4% in assay [6].
Take `O=C1NC(=Nc2ccccc2Cl)SC1C(=O)Nc1ccc([N+](=O)[O-])cc1[N+](=O)[O-]` (stereo not drawn): the growth inhibition in assay [1] is 8.1%; in assay [2], 7.85%; in assay [3], -34.4%; in assay [4], -28.6%; in assay [5] it was 7.6%; in assay [6], -12.1%.
Consider `O=C(NC(=O)c1c(Cl)nc2sccn12)Nc1ccc(Cl)cc1`, for which the growth inhibition in assay [1] is -5.45%; in assay [2], -14.1%; in assay [3] it was -4.65%; in assay [4], 0.85%; in assay [5], -0.6%; in assay [6] it was -23.9%.
